# According to PubChem BioAssay AID1159580 (chemical genetic matrix, 2015):
# Several values for one entry are separate records, joined by “and”; a condition that tells them apart may be missing. Identical values can stand only once. The whole screen tested about 5,500 compounds, of which about 2,000 (36%) were called active. Roughly 18% stayed inconclusive and do not appear here. Rule as the data show it: active = normalized growth mostly below about 0.91 (no sharp cut-off); inconclusive = no clear call, values can overlap the other calls; inactive = mostly above about 0.92. The list shows a part of the results.
# Experiment: chemical genetic growth profiling, strain panel (AID 1159580);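 also: tested at 20 µM; growth read once vehicle control cultures reached saturation at 30 °C; 1 = growth at the plate median or of vehicle wells; lower values mean less growth of the strain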
# Settings: S. cerevisiae deletion strains, growth OD
smiles,measurement,setting,value
COc1cc2c(cc1OC)C(=O)C(CC1CCN(Cc3ccccc3)CC1)C2 (stereo not given),normalized growth,"locus YAL013W, strain DEP1, stronger effect = lower value",0.953 (inactive)
same,normalized growth,"locus YAL021C, strain ccr4, stronger effect = lower value",0.942 (inactive)
same,normalized growth,"locus YAL026C, strain drs2, stronger effect = lower value",0.606 (active)
same,normalized growth,"locus YAL030W, strain snc1, stronger effect = lower value",1.01 (inactive)
same,normalized growth,"locus YBL061C, strain skt5, stronger effect = lower value",0.974 (inactive)
same,normalized growth,"locus YBR009C, strain hhf1, stronger effect = lower value",0.975 (inactive)
same,normalized growth,"locus YBR021W, strain FUR4, stronger effect = lower value",1.03 (inactive)
same,normalized growth,"locus YBR023C, strain chs3, stronger effect = lower value",0.988 (inactive)
same,normalized growth,"locus YBR171W, strain sec66, stronger effect = lower value",1.03 (inactive)
same,normalized growth,"locus YBR229C, strain ROT2, stronger effect = lower value",1.01 (inactive)
same,normalized growth,"locus YBR279W, strain paf1, stronger effect = lower value",0.972 (inactive)
same,normalized growth,"locus YCL011C, strain gbp2, stronger effect = lower value",0.978 (inactive)
same,normalized growth,"locus YCL016C, strain dcc1, stronger effect = lower value",0.986 (inactive)
same,normalized growth,"locus YCL029C, strain bik1, stronger effect = lower value",0.989 (inactive)
same,normalized growth,"locus YCL061C, strain MRC1, stronger effect = lower value",0.967 (inactive)
same,normalized growth,"locus YCL069W, strain vba3, stronger effect = lower value",1.02 (inactive)
same,normalized growth,"locus YCR088W, strain abp1, stronger effect = lower value",1.01 (inactive)
same,normalized growth,"locus YDL005C, strain med2, stronger effect = lower value",1.03 (inactive)
same,normalized growth,"locus YDL035C, strain GPR1, stronger effect = lower value",0.869 (inactive)
same,normalized growth,"locus YDL040C, strain nat1, stronger effect = lower value",0.981 (inactive)
same,normalized growth,"locus YDL074C, strain BRE1, stronger effect = lower value",0.734 (active)
same,normalized growth,"locus YDL101C, strain DUN1, stronger effect = lower value",0.948 (inactive)
same,normalized growth,"locus YDL134C, strain PPH21, stronger effect = lower value",0.798 (active)
same,normalized growth,"locus YDL185W, strain tfp1, stronger effect = lower value",0.998 (inactive)
same,normalized growth,"locus YDL192W, strain arf1, stronger effect = lower value",0.926 (inactive)
same,normalized growth,"locus YDR001C, strain nth1, stronger effect = lower value",1.02 (inactive)
same,normalized growth,"locus YDR069C, strain doa4, stronger effect = lower value",0.935 (inactive)
same,normalized growth,"locus YDR101C, strain arx1, stronger effect = lower value",0.904 (active)
same,normalized growth,"locus YDR137W, strain rgp1, stronger effect = lower value",0.627 (active)
same,normalized growth,"locus YDR150W, strain NUM1, stronger effect = lower value",0.977 (inactive)
same,normalized growth,"locus YDR159W, strain sac3, stronger effect = lower value",0.953 (inactive)
same,normalized growth,"locus YDR162C, strain NBP2, stronger effect = lower value",0.807 (active)
same,normalized growth,"locus YDR195W, strain ref2",1.08 (inactive)
same,normalized growth,"locus YDR297W, strain sur2, stronger effect = lower value",0.989 (inactive)
same,normalized growth,"locus YDR318W, strain mcm21, stronger effect = lower value",0.913 (active)
same,normalized growth,"locus YDR334W, strain swr1, stronger effect = lower value",1.02 (inactive)
same,normalized growth,"locus YDR335W, strain msn5, stronger effect = lower value",0.999 (inactive)
same,normalized growth,"locus YDR388W, stronger effect = lower value",0.998 (inactive)
same,normalized growth,"locus YDR392W, strain spt3, stronger effect = lower value",1.09 (inactive)
same,normalized growth,"locus YDR502C, strain sam2, stronger effect = lower value",0.834 (active)
same,normalized growth,"locus YEL003W, strain gim4, stronger effect = lower value",0.988 (inactive)
same,normalized growth,"locus YEL037C, strain rad23, stronger effect = lower value",1.02 (inactive)
same,normalized growth,"locus YEL061C, strain CIN8 (second series), stronger effect = lower value",1.04 (inactive)
same,normalized growth,"locus YEL061C, strain CIN8, stronger effect = lower value",1.06 (inactive)
same,normalized growth,"locus YER015W, strain faa2, stronger effect = lower value",0.947 (inactive)
same,normalized growth,"locus YER016W, strain bim1, stronger effect = lower value",1 (inactive)
same,normalized growth,"locus YER110C, stronger effect = lower value",0.992 (inactive)
same,normalized growth,"locus YER111C, strain swi4, stronger effect = lower value",1.02 (inactive)
same,normalized growth,"locus YER155C, strain BEM2 (second series), stronger effect = lower value",1.02 (inactive)
same,normalized growth,"locus YER155C, strain BEM2, stronger effect = lower value",1.01 (inactive)
same,normalized growth,"locus YER167W, strain BCK2, stronger effect = lower value",0.829 (active)
same,normalized growth,"locus YFR010W, strain ubp6, stronger effect = lower value",1.03 (inactive)
same,normalized growth,"locus YGL078C, strain dbp3, stronger effect = lower value",0.976 (inactive)
same,normalized growth,"locus YGL086W, strain mad1, stronger effect = lower value",0.954 (inactive)
same,normalized growth,"locus YGL167C, strain pmr1, stronger effect = lower value",0.961 (inactive)
same,normalized growth,"locus YGL173C, strain kem1, stronger effect = lower value",1.01 (inactive)
same,normalized growth,"locus YGL227W, strain vid30, stronger effect = lower value",1.06 (inactive)
same,normalized growth,"locus YGL240W, strain doc1, stronger effect = lower value",0.994 (inactive)
same,normalized growth,"locus YGL248W, strain PDE1, stronger effect = lower value",0.818 (active)
same,normalized growth,"locus YGL253W, strain hxk2, stronger effect = lower value",0.891 (active)
same,normalized growth,"locus YGR078C, strain PAC10, stronger effect = lower value",0.821 (active)
same,normalized growth,"locus YGR135W, strain pre9, stronger effect = lower value",0.787 (active)
same,normalized growth,"locus YGR229C, strain SMI1, stronger effect = lower value",0.523 (active)
same,normalized growth,"locus YGR252W, strain gcn5, stronger effect = lower value",0.742 (active)
same,normalized growth,"locus YHR013C, strain ard1, stronger effect = lower value",0.955 (inactive)
same,normalized growth,"locus YHR027C, strain rpn1, stronger effect = lower value",0.99 (inactive)
same,normalized growth,"locus YHR030C, strain SLT2, stronger effect = lower value",0.94 (inactive) and 0.973 (inactive)
same,normalized growth,"locus YHR079C, strain IRE1 (second series), stronger effect = lower value",0.951 (inactive)
same,normalized growth,"locus YHR079C, strain IRE1, stronger effect = lower value",0.949 (inactive)
same,normalized growth,"locus YHR094C, strain hxt1, stronger effect = lower value",1 (inactive)
same,normalized growth,"locus YHR129C, strain ARP1, stronger effect = lower value",0.876 (active)
same,normalized growth,"locus YHR142W, strain chs7, stronger effect = lower value",0.919 (inactive)
same,normalized growth,"locus YHR200W, strain rpn10, stronger effect = lower value",0.973 (inactive)
same,normalized growth,"locus YIL066C, strain RNR3, stronger effect = lower value",0.896 (inactive)
same,normalized growth,"locus YIL073C, strain SPO22, stronger effect = lower value",0.904 (inactive)
same,normalized growth,"locus YIL125W, strain kgd1, stronger effect = lower value",1.01 (inactive)
same,normalized growth,"locus YIR030C, strain dcg1, stronger effect = lower value",0.985 (inactive)
same,normalized growth,"locus YJL092W, strain hpr5, stronger effect = lower value",1.02 (inactive)
same,normalized growth,"locus YJL095W, strain BCK1 (second series), stronger effect = lower value",0.994 (inactive)
same,normalized growth,"locus YJL095W, strain BCK1, stronger effect = lower value",0.657 (active) and 1.01 (inactive)
same,normalized growth,"locus YJL115W, strain asf1, stronger effect = lower value",1.02 (inactive)
same,normalized growth,"locus YJL129C, strain trk1, stronger effect = lower value",0.896 (inactive)
same,normalized growth,"locus YJL134W, strain LCB3, stronger effect = lower value",0.996 (inactive)
same,normalized growth,"locus YJL154C, strain vps35, stronger effect = lower value",1.01 (inactive)
same,normalized growth,"locus YJL164C, strain tpk1, stronger effect = lower value",1 (inactive)
same,normalized growth,"locus YJL166W, strain qcr8, stronger effect = lower value",0.931 (inactive)
same,normalized growth,"locus YJL168C, strain set2, stronger effect = lower value",0.998 (inactive)
same,normalized growth,"locus YJL187C, strain SWE1 (second series), stronger effect = lower value",0.849 (active)
same,normalized growth,"locus YJL187C, strain SWE1, stronger effect = lower value",0.975 (inactive)
same,normalized growth,"locus YJR043C, strain POL32, stronger effect = lower value",0.872 (inactive)
